# Records with an inconclusive call do not appear. The source made the active and inactive calls. Unless noted, the rule behind the calls is not given here.
# What was measured:
# [1] = qHTS profiling of the MIPE4 collection as inhibitors of Plasmodium falciparum (3D7) proliferation (AID 743344);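 note: scaled between DMSO vehicle wells and 0.29 µM artemisinin as full inhibition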; conditions: P. falciparum 3D7 in erythrocytes, SYBR Green DNA fluorescence, 72 h; at 28.5 µM unless noted
# Outline: (§1)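 Erythrocytes infected with P. falciparum (0.3% parasitemia, 2.5% hematocrit) incubated with compounds 72 h at 37 C, 5% CO2. Lysis with saponin/Triton buffer containing SYBR Green I, overnight at room temperature in the dark; DNA fluorescence (485/535 nm) normalised to 0.29 uM artemisinin and DMSO.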
# [2] = qHTS profiling of the MIPE4 collection as inhibitors of Plasmodium falciparum (DD2) proliferation (AID 743345); conditions: P. falciparum Dd2 in erythrocytes, SYBR Green DNA, 72 h; at 28.5 µM unless noted
# Outline: as §1
# [3] = qHTS profiling of the MIPE4 collection as inhibitors of Plasmodium falciparum (DD2) proliferation (Rep 2) (AID 743346); conditions: P. falciparum Dd2 in erythrocytes, SYBR Green DNA, 72 h; at 28.5 µM unless noted
# Outline: as §1
# [4] = qHTS profiling of the MIPE4 collection as inhibitors of Plasmodium falciparum (HB3) proliferation (AID 743347);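 note: plate controls were DMSO vehicle wells for no effect and artemisinin wells for full effect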; conditions: P. falciparum HB3 in erythrocytes, SYBR Green DNA, 72 h; at 28.5 µM unless noted
# Outline: as §1
# [5] = High-throughput drug toxicity screening in the BPDCN cell line Gen2.2 (AID 1224824); conditions: Gen2.2 BPDCN cells; at 45.8 µM (top of the series) unless noted;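 note: cells exposed to compounds for 48 h before reading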
# Outline: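 Gen2.2, 500 cells/well, phenol red-free RPMI/10% FBS/Pen-Strep; 48 h cpd, 37 °C/5% CO2; CTG lum, 15 min RT. Norm: DMSO = 100%, bortezomib 9.2 uM final = 0%.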
# [6] = High-throughput drug toxicity screening in the BPDCN cell line Cal-1 (AID 1224825); conditions: Cal-1 BPDCN cell viability, qHTS; at 45.8 µM (top of the series) unless noted
# Outline: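 Exponentially growing Cal-1 cells, 500 per well in phenol red-free RPMI with 10% FBS, were exposed to compounds for 48 h at 37 °C, 5% CO2. Viability was read by CellTiter-Glo luminescence and normalised to DMSO (100%) and 9.2 uM bortezomib (0%).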
# [7] = qHTS assay for measurement of the activity of small molecule inhibitors on Zika virus induced Caspase-3 activity in human iPSC derived neural progenitor cells (hNPCs) (AID 1224857; active = well fitted curve in the direction sought with a large enough effect; an effect the other way counts as inactive or inconclusive; note: nearly all actives have a fitted effect of over 65% in size; note: potency is the fitted concentration of half-maximal effect)
# Outline: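 In medium with heparin 2 ug/ml and cyclopamine 2 uM, hNPCs (350 cells/well) received compound for one hour and then Zika virus at 2 FFU/cell; caspase activity was measured by Caspase-Glo 3/7 luminescence 6 h post-infection.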
# [8] = qHTS profiling for inhibitors of Plasmodium falciparum (3D7) proliferation (AID 743322);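 note: infected erythrocytes exposed to compound for 72 h before lysis; 100% = DMSO vehicle wells and 0% = 0.29 µM artemisinin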; conditions: P. falciparum 3D7 proliferation; at 28.7 µM (top of the series)
# Outline: as §1
# [9] = qHTS profiling for inhibitors of Plasmodium falciparum (DD2) proliferation (AID 743323); conditions: lower = more inhibition; at 28.7 µM (top of the series)
# Outline: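 Parasite proliferation measured via DNA-dye fluorescence, as uninfected erythrocytes lack DNA. Cultures at 0.3% parasitemia and 2.5% hematocrit incubated 72 h with compound; signal scaled between vehicle and 0.29 uM artemisinin wells.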
# [10] = qHTS profiling for inhibitors of Plasmodium falciparum (HB3) proliferation (AID 743324; active = well fitted curve in the direction sought with a large enough effect; an effect the other way counts as inactive or inconclusive;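 note: 100% = DMSO vehicle wells and 0% = artemisinin-treated control wells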); conditions: Plasmodium falciparum HB3 blood-stage proliferation; at 28.7 µM (top of the series)
# Outline: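 P. falciparum HB3 grown in erythrocytes (0.3% parasitemia, 2.5% hematocrit final) with compound for 72 h at 37 C, 5% CO2. Parasite DNA detected by SYBR Green after saponin/triton lysis overnight; normalized to 0.29 uM artemisinin and DMSO.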
SMILES,"parasite growth, % of DMSO control [1] [%]","parasite growth remaining, % of DMSO control (lower = more inhibition) [2]","parasite growth, % of control (lower = inhibition) [3]","growth, % of control [4]","cell viability, % of control (lower = more cytotoxic) [5]",viability (% of control) [6],Potency [7],remaining parasite growth % (stronger effect = lower value) [8] [%],"activity, percent of control [9] [%]","remaining proliferation (% of control), lower = more inhibition [10] [%]"
CC[C@H]1CN2CCc3cc(OC)c(OC)cc3[C@H]2C[C@@H]1C[C@@H]1NCCc2cc(OC)c(OC)cc21,4.96,6.45%,7.29%,3.29%,8.8%,6.78%,inactive,,,
CCCn1c(=O)c2[nH]c(-c3cnn(Cc4cccc(C(F)(F)F)c4)c3)nc2n(CC)c1=O,62.2,73.8%,43.2%,51.8%,49.4%,107%,inactive,,,
Clc1cccc(-c2nnnn2Cc2cccnc2)c1Cl,72.2,95.6%,84.8%,86.1%,164%,95.3%,inactive,,,
O=C(Nc1ncc(-c2cc(C(F)F)nn2-c2c(Cl)cccc2Cl)s1)C1CC1,10.3,26.5%,31.4%,19.5%,23.6%,9.09%,inactive,,,
COc1cccc(Nc2c(C(N)=O)cnc3c(C)cc(S(=O)(=O)c4cccc(C(=O)N(C)C)c4)cc23)c1,,90.5% [at 9.64 µM],40% [at 9.64 µM],90% [at 9.64 µM],216% [at 23.2 µM],108% [at 23.2 µM],inactive,,,
Nc1ccc(S(=O)(=O)Nc2ncccn2)cc1,,105%,69.1%,63.8%,115%,103%,inactive,,,
Cc1c(CN2CCN(S(C)(=O)=O)CC2)sc2c(N3CCOCC3)nc(-c3cnc(N)nc3)nc12,,14.2%,18.4%,5.68%,16.1%,19.3%,inactive,,,
COc1cccc(-c2ccc(NC(=O)C3=C(C(=O)O)CCC3)c(F)c2)c1,64.2,90.8%,53%,78.8%,19%,4.11%,2640 nM (active),,,
O=C(c1cncc(Br)c1)N1CCC(N2CCCC2)CC1,102,105%,80.8%,96.9%,144%,126%,inactive,,,
COc1cc2c(cc1-c1c(C)noc1C)ncc1[nH]c(=O)n([C@H](C)c3ccccn3)c12,,97.3%,86.2%,,65.5%,7.22%,inactive,,,
COc1ccc(OC)c(-c2nnc3ccc(-c4ccc(OC)c(O[C@@H]5CCOC5)c4)nn23)c1,5.33,6.53%,16%,8.79%,6.73%,,inactive,-0.0314,0.138,0.357
CCN(CC)CCNC(=O)c1ccc2nc(-c3ccccc3)c(-c3ccc(CN4CCC(n5c(=O)[nH]c6ccccc65)CC4)cc3)nc2c1,4.56,5.78%,19.4%,8.22%,1.68%,0.965%,inactive,,,
CCCCOc1c(C(=O)c2c(F)cc(C)cc2F)cnc2n[nH]cc12,71.2,98.1%,43.3%,92.5%,8.67%,26.5%,inactive,,,
COc1cc2c(Nc3ccc(NC(=O)c4ccccc4)cc3)ncnc2cc1OCCCN1CCOCC1,10.3,21.6%,30%,,4.68%,,inactive,2.34,15.5,3.78
COc1ccc2c(OCc3nnc4ccc(-c5ccccc5)nn34)ccnc2c1,,97.5%,67%,59.2%,170%,105%,inactive,,,
COc1cc2c(Oc3ccc(-c4cnc(Nc5ccc(F)cc5)n(C)c4=O)cc3F)ccnc2cc1OCCCN1CCOCC1,6.28,6.26%,17%,9.39%,5.93%,,inactive,-2.59,-0.143,-1.33
CN1CCN(Cc2ccc(NC(=O)Nc3ccc(Oc4cc(NC(=O)C5CC5)ncn4)cc3)cc2C(F)(F)F)CC1,6,6.55%,14.2%,7.58%,0.71%,0.746%,inactive,,,
CN1c2cc(O)c(N=NC(N)=O)cc2CC1S(=O)(=O)O (configuration not stated),,,19.7%,,170%,126%,inactive,,,
Nc1nc(Nc2ccc(S(N)(=O)=O)cc2)nn1C(=O)c1c(F)cccc1F,16.5,11.8%,14.1%,9.06%,13.3%,,inactive,14.8,9.84,10.9
O=C1CCC[C@@H]2[C@H]3CCC[N+]4([O-])CCC[C@@H](CN12)[C@@H]34 (some centres not stated),64.9,33.8%,61.6%,68.6%,92.5%,100%,inactive,,,
CC1(C)CCC(c2ccc(Cl)cc2)=C(CN2CCN(c3ccc(C(=O)NS(=O)(=O)c4ccc(N[C@H](CCN5CCOCC5)CSc5ccccc5)c(S(=O)(=O)C(F)(F)F)c4)cc3)CC2)C1,17.1,8.31%,16.8%,9.9%,7.3%,16.1%,,0.209,2.76,-0.0239
